Measured values published in article PMC4336329 (PLoS ONE, 2015).
Hit rate of the full screen: of about 310,000 compounds, about 14,000 (4.5%) showed an effect of 50% or more. Effects have a minus sign here. Shown is part of a subset that was picked to be rich in strong results.

target: human ether-à-go-go-related gene (hERG) potassium channel (human, UniProt Q12809); assay: primary screen, population patch clamp on CHO cells stably expressing hERG; higher = less effect of the substance
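Note: peak tail current of the secondary pulse compared with the same well before compound.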

human ether-à-go-go-related gene (hERG) potassium channel, sequence (Q12809 whole entry, looked up): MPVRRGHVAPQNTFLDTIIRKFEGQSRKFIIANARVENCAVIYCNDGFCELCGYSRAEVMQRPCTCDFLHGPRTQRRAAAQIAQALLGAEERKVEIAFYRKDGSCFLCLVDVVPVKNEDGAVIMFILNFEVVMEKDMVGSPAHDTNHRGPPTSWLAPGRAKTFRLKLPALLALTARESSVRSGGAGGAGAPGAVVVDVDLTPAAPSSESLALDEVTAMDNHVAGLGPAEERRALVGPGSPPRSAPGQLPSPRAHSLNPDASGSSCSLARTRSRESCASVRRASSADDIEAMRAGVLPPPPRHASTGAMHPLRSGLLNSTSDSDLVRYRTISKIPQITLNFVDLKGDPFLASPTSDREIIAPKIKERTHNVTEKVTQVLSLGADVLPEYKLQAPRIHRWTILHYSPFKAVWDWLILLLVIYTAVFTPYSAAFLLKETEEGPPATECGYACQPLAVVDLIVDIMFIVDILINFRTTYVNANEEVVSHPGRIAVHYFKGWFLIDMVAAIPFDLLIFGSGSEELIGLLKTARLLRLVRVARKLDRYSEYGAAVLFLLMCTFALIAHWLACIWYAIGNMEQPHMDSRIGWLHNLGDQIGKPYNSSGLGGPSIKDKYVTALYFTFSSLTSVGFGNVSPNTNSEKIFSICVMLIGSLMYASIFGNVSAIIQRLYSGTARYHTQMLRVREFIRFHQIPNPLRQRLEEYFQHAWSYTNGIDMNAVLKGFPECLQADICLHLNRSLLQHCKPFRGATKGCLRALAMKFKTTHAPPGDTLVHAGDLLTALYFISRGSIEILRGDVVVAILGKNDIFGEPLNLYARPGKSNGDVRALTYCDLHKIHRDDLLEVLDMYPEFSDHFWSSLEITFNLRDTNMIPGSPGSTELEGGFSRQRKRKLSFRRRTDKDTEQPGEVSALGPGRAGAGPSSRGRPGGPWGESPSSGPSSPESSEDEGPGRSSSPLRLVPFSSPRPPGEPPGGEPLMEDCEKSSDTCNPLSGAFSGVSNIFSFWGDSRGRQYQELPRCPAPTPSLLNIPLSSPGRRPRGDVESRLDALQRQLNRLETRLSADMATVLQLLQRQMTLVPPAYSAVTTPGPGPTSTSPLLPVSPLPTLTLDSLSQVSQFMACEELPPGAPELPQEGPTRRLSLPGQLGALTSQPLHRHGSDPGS

Row | Structure (SMILES) | hERG current change (%, negative = inhibition) at 10uM
1 | Cl.O=C(O)CCNc1nc(-c2ccccc2)nc2ccccc12 | 2.17%
2 | COc1ccc(C2C(C(=O)N3CCC(C(N)=O)CC3)CC(=O)N2c2ccc(OC)cc2)cc1 (centres unmarked) | -1.19%
3 | CC(C)Oc1cccc(-c2nnc(SCC(=O)Nc3ccc4c(c3)OCCO4)n2N)c1 | -8.81%
4 | Cc1cc2c(n1-c1ccc(Br)cc1)CC(C)(C)CC2=O | -33.5%
5 | CC1CC(C)CN(C(=O)COC(=O)c2cc([N+](=O)[O-])ccc2N2CCOCC2)C1 (centres unmarked) | -54.7%
6 | Cc1ccc(S(=O)(=O)N(CC(=O)NCc2cccnc2)c2ccc(F)cc2)cc1 | -61.2%
7 | CCC(C)NC(=O)c1cnn2c1NC(c1cccs1)CC2C(F)(F)F (centres unmarked) | -11.3%
8 | CCNC(=O)CC1SC(=Nc2ccc(Cl)cc2)N(CC)C1=O (centres unmarked) | -0.837%
9 | CCc1ccc(OCC(=O)Nc2ccc(S(=O)(=O)Nc3cc(C)on3)cc2)c(Br)c1 | -19.7%
10 | NC(=O)c1ccc(Oc2ccc(Cl)cc2)c([N+](=O)[O-])c1 | 12.6%
11 | COc1ccc(CC2(CO)CCN(Cc3ccc(OC(F)(F)F)cc3)CC2)cc1 | -75.1%
12 | COc1ccc(C2=NN(C(=O)CSc3nnnn3C)C(c3ccco3)C2)cc1 (centres unmarked) | 3.05%
13 | Cc1cc(C)c2oc(-c3ccc(C)c(NC(=S)NC(=O)/C=C/c4ccco4)c3)nc2c1 | 11.2%
14 | CCn1cc(S(=O)(=O)N2CCN(c3ccc(Cl)cc3)CC2)cn1 | 7.96%
15 | CCOC(=O)N1CCN(C(=O)Cn2ccc3c(OC)cccc3c2=O)CC1 | 6.78%
16 | Cc1cc(=O)n2c3ccccc3n(CC(O)CN3CCN(Cc4ccccc4)CC3)c2c1C#N (centres unmarked) | -62.8%
17 | CCC1(c2ccc(C)cc2)NC(=O)N(CC(=O)Nc2cccc(S(=O)(=O)N3CCCC3)c2)C1=O (centres unmarked) | 0.0785%
18 | N#Cc1c(N)oc(-c2ccco2)c1-c1ccco1 | 1.98%
19 | O=C(O)CSCC(=O)N1CCN(c2ncnc3scc(-c4ccccc4)c23)CC1 | 25.4%
20 | CCOC(=O)CC1COCCN1C(=O)c1ccc2oc(Cc3ccccc3)nc2c1 (centres unmarked) | 1.91%

Row | Structure (SMILES) | hERG current change (%, negative = inhibition) at 10uM
21 | CC(C)c1ccc(S(=O)(=O)c2n[nH]n3c2nc(=O)c2ccccc23)cc1 | -16.7%
22 | CCCC(=O)Nc1ccc(C(=O)N/N=C/c2cccnc2)cc1 | -8.24%
23 | CCOCCCNC(=S)N(Cc1ccccc1)Cc1nc2ccccc2c(=O)[nH]1 | -22.3%
24 | CCc1sc2nc(SCC(=O)Nc3cc(C)on3)n(-c3cccc(OC)c3)c(=O)c2c1C | 10.2%
25 | O=C(c1cccc(Cl)c1)N1CCN(C(=O)c2ccco2)CC1 | -8.43%
26 | O=C(NCCO)/C(=C\c1ccc([N+](=O)[O-])o1)NC(=O)c1ccccc1 | 1.55%
27 | Cc1cc(C)c(C#N)c(N2CCCC2)n1 | 5.67%
28 | CCOC(=O)c1c(NC(=O)C(NCCN(C)C)c2ccccc2)sc2c1CCCC2 (centres unmarked) | -73.2%
29 | CCOC(=O)C1CCN(CCCSc2ccc(Cl)cc2)CC1.Cl | -72.7%
30 | Cc1ccc2c(c1)N(C(=O)CCC(=O)NC1CCCCCC1)CC(C)O2 (centres unmarked) | -18.5%
31 | Cc1ccc(NC(=O)Cn2c(CCC(=O)O)ccc2-c2cccs2)cc1 | -2.61%
32 | Cc1nc2ccccn2c1C(=O)N/N=C/c1ccccc1[N+](=O)[O-] | 2.26%
33 | CCOc1cc(C(=O)OCC(=O)N(C)c2ccccc2)cc(OCC)c1OCC | -17.6%
34 | CCN(CC)S(=O)(=O)c1ccc(OC)c(NC(=O)CCS(=O)(=O)Cc2ccccc2)c1 | -28%
35 | COC(=O)C1CCN(C(=O)c2ccccc2NC(C)=O)CC1 | 16.8%
36 | COc1ccccc1C(=O)Nc1ccnn1C1CCN(C)CC1 | -32.7%
37 | Cc1oc(-c2ccc(Cl)cc2)nc1CN1CCC(C(=O)NCc2cccs2)CC1 | -61.5%
38 | CC(C(=O)NCc1ccc(Cl)cc1)n1cccc1C(=O)c1ccccc1 (centres unmarked) | -21.4%
39 | CCN1CCN(c2cc(C)c3cc(NC(=S)N4CCOCC4)ccc3n2)CC1 | -23.4%
40 | O=[N+]([O-])c1ccc(CSc2nnc3ccccn23)cc1 | -57.2%

Row | Structure (SMILES) | hERG current change (%, negative = inhibition) at 10uM
41 | Cc1cccc(N2CN(Cc3cccnc3)CNC2=S)c1 | -3.28%
42 | O=C(Nc1ccccc1)/C(=C/c1ccc([N+](=O)[O-])cc1)NC(=O)c1ccco1 | 6.42%
43 | CCC(=O)c1ccc(N2CCN(C(=O)c3ccc(F)cc3)CC2)c(F)c1 | -60%
44 | O=C(C1CC(=O)N(c2ccc(F)cc2)C1)N1CCN(c2ccc(F)cc2)CC1 (centres unmarked) | -73.1%
45 | Cc1cccc(NC(=O)CN2C(=O)N/C(=C\c3ccc(N4CCOCC4)cc3)C2=O)c1 | 9.92%
46 | CCCn1nnc(NC(=O)c2ccc(-c3cccc(Cl)c3)o2)n1 | -55.3%
47 | O=C(c1ccc(Cl)c(S(=O)(=O)N2CCOCC2)c1)N1CCN(c2ccccn2)CC1 | -44.2%
48 | O=C(Nc1nnc(S(=O)(=O)N2CCOCC2)s1)c1ccccc1F | 16.7%
49 | Fc1cccc(Cl)c1Cn1nnc(-c2ccc(N3CCOCC3)cc2)n1 | 8.99%
50 | CC(=O)N1CCN(C(=O)COC(=O)COc2ccc(C#N)cc2)CC1 | 4.54%
51 | CCCCCn1c(N2CCN(Cc3ccccc3)CC2)nc2c1c(=O)[nH]c(=O)n2C | -74.8%
52 | O=C(OCC(=O)N1CCN(c2ccccc2)CC1)c1cc(Cl)ccc1[N+](=O)[O-] | -37%
53 | Nc1ccccc1C(=O)NC1CCCCNC1=O (centres unmarked) | 26.2%
54 | Cc1cccc(C)c1NC(=O)CCS(=O)(=O)c1cccc2nsnc12 | -4.59%
55 | O=C(NC(Cc1ccccc1)C(=O)O)/C(=C/c1cccc([N+](=O)[O-])c1)NC(=O)c1ccco1 (centres unmarked) | -11.4%
56 | COc1ccc(/C=C2\CCc3ccccc3C2=O)cc1CN1CCOCC1 | -33.6%
57 | CC(C)(C)OC(=O)NCCCCCNC(=O)c1[nH]cnc1C(=O)Nc1ccccc1 | -53.2%
58 | CC1(C)NC(C)(C)c2nonc2/C1=N\O | -1.78%
59 | CC(C)[C@H](NC(=O)NCCc1ccc(Cl)cc1)C(=O)O | 5.9%
